Consider eight compounds from PubChem BioAssay (NCI).

Some test systems named below: NCI-H23 lung; NCI-H226 lung; NCI-H322M lung; HOP-62 NSCLC; NCI-H460 lung; HOP-92 NSCLC; NCI-H522 lung; A549/ATCC NSCLC; 786-0 renal; COLO 205 colon; DU-145 prostate; K-562 leukemia; MALME-3M melanoma; MDA-MB-231 breast; RXF 393 renal; SF-268 CNS; SF-295 CNS; SF-539 CNS; UACC-257 melanoma; M14 melanoma.
Common to all, as to assay: NCI-60 one-dose screen, 48 h (100 = growth as untreated, 0 = no growth, -100 = all killed)
Holding throughout (conditions): 10 µM unless noted

This is part of a sample that, as a whole, favours compounds with a hit. Of some 83,000 tested, about 20% had one in any assay.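 Assay: single dose, 48 h. Readout: percent growth (0 = no net growth; negative = cell death). Active: <10.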 Unmarked numbers belong to inactive results. The source made the active and inactive calls.

As to `O=C(/C=C\c1ccco1)/C=C/c1ccco1`, the growth in the experiment with NCI-H23 lung is 98.6%; in the experiment on NCI-H226 lung it was 98.6%; in the experiment with NCI-H322M lung, 117%; in the experiment on HOP-62 NSCLC, 98.1%; in the experiment with NCI-H460 lung it was 116%; in the experiment on HOP-92 NSCLC, 107%. Further, the growth in the experiment on NCI-H522 lung is 112%; in the experiment on A549/ATCC NSCLC it was 102%; in the experiment with 786-0 renal, 110%; with COLO 205 colon, 106%; with DU-145 prostate, 106%; in the experiment with K-562 leukemia it was 111%. Also, the growth in the experiment with MALME-3M melanoma was 112%; in the experiment on MDA-MB-231 breast, 93.4%; with RXF 393 renal, 100%; in the experiment on SF-268 CNS, 113%; in the experiment on SF-295 CNS, 101%; with SF-539 CNS, 108%. The growth with UACC-257 melanoma is 100%; with M14 melanoma it was 105%.
As for `O=C(CCCCCCN1CC(=O)N2[C@@H](c3ccc(Cl)cc3)c3[nH]c4ccccc4c3C[C@H]2C1=O)NO`, the growth was 71.3% in the experiment with NCI-H23 lung; 90.2% in the experiment with NCI-H226 lung; 70.3% with NCI-H322M lung; 66.4% with HOP-62 NSCLC; 67.6% in the experiment on NCI-H460 lung; 15.3% with HOP-92 NSCLC. Further, the growth in the experiment on NCI-H522 lung is 38.2%; with A549/ATCC NSCLC, 93.6%; in the experiment with 786-0 renal it was 83.9%; with COLO 205 colon it was 75.3%; in the experiment with DU-145 prostate it was 73.4%; with K-562 leukemia, 29.7%. Besides, the growth was 37.2% in the experiment with MALME-3M melanoma; 50.9% with MDA-MB-231 breast; 72.7% in the experiment with RXF 393 renal; 91.2% in the experiment with SF-268 CNS; 80.6% in the experiment with SF-295 CNS; 63.5% in the experiment on SF-539 CNS. Also, the results for the growth with UACC-257 melanoma and with M14 melanoma were 79.7% and 59%, respectively.
For `CCNc1nc(-c2ccc(F)cc2)c(C#N)c(=O)n1C`, the growth is 73.8% in the experiment on NCI-H23 lung; 55% with NCI-H226 lung; 57.2% with NCI-H322M lung; 51.8% in the experiment with HOP-62 NSCLC; 74.7% with NCI-H460 lung; -1.14% (active) in the experiment with HOP-92 NSCLC. Moreover, the growth in the experiment on NCI-H522 lung was 52.1%; in the experiment with A549/ATCC NSCLC, 58.9%; in the experiment with 786-0 renal, 64.3%; in the experiment with COLO 205 colon it was 62.8%; in the experiment with DU-145 prostate, 63.4%; in the experiment on K-562 leukemia, 100%. In addition, the growth was 93% in the experiment on MALME-3M melanoma; 33.6% in the experiment with MDA-MB-231 breast; 44% with RXF 393 renal; 58.5% with SF-268 CNS; 59.7% in the experiment on SF-295 CNS; 59.7% in the experiment with SF-539 CNS. In addition, the growth in the experiment with UACC-257 melanoma was 102%; in the experiment with M14 melanoma, 82.8%.
Turning to `O=C(Nc1ncc(Cc2ccccc2Cl)s1)c1cccs1`, the growth in the experiment on NCI-H23 lung is 80.3%; with NCI-H226 lung, 85.1%; in the experiment with NCI-H322M lung, 78%; in the experiment with HOP-62 NSCLC, 66.6%; in the experiment with NCI-H460 lung, 57.7%; in the experiment on HOP-92 NSCLC it was 58.6%. In addition, the growth was 51.9% in the experiment with NCI-H522 lung; 54.1% with A549/ATCC NSCLC; 86.1% in the experiment with 786-0 renal; 85.8% in the experiment on COLO 205 colon; 82.6% in the experiment with DU-145 prostate; 16.9% with K-562 leukemia. Also, the growth in the experiment on MALME-3M melanoma was 69.1%; in the experiment on MDA-MB-231 breast, 88.7%; in the experiment on RXF 393 renal, 82.2%; in the experiment on SF-268 CNS, 76.4%; in the experiment on SF-295 CNS it was 65.2%; in the experiment with SF-539 CNS, 95.8%. The results for the growth in the experiment with UACC-257 melanoma and in the experiment with M14 melanoma were 92.6% and 62.3%, respectively.
For the compound `COc1ccc2c(c1)c(-c1nonc1-c1cn(C)c3ccc(OC)cc13)cn2C`, the growth is 59.2% in the experiment with NCI-H23 lung; 75.1% in the experiment on NCI-H226 lung; 71.1% in the experiment with NCI-H322M lung; 32.4% in the experiment on HOP-62 NSCLC; 12.6% in the experiment with NCI-H460 lung; 55.6% with HOP-92 NSCLC. Also, the growth in the experiment on NCI-H522 lung was 18.5%; in the experiment on A549/ATCC NSCLC, 39.2%; with 786-0 renal, 54.5%; in the experiment on COLO 205 colon it was 32.9%; in the experiment with DU-145 prostate, 70.9%; in the experiment on K-562 leukemia, 13%. Besides, the growth in the experiment on MALME-3M melanoma is 41.7%; in the experiment with MDA-MB-231 breast, 49.5%; in the experiment on RXF 393 renal it was 70.9%; with SF-268 CNS, 54.2%; in the experiment on SF-295 CNS, 30.4%; with SF-539 CNS it was 33.9%. The growth with UACC-257 melanoma is 62.4%; in the experiment on M14 melanoma it was 16.6%.
As for `COc1ccc(-c2cn(-c3ccc(Cl)cc3)c(SCC(=O)c3ccc([N+](=O)[O-])cc3)n2)cc1`, the growth is 86.9% with NCI-H23 lung; 91.3% in the experiment on NCI-H226 lung; 81.1% in the experiment with NCI-H322M lung; 50.4% with HOP-62 NSCLC; 91.5% with NCI-H460 lung; 28% with HOP-92 NSCLC. The growth in the experiment with NCI-H522 lung was 70.7%; in the experiment with A549/ATCC NSCLC, 101%; with 786-0 renal it was 52.9%; in the experiment on COLO 205 colon it was 110%; with DU-145 prostate it was 102%; in the experiment on K-562 leukemia it was 102%. The growth was 87.9% in the experiment with MALME-3M melanoma; 80% in the experiment with MDA-MB-231 breast; 54.1% in the experiment on RXF 393 renal; 73.1% in the experiment with SF-268 CNS; 75.3% in the experiment with SF-295 CNS; 82.5% in the experiment with SF-539 CNS. For the same compound, the growth in the experiment with UACC-257 melanoma was 99.6%; in the experiment on M14 melanoma, 92.4%.
As to `COc1cc(-c2nc(NC(C)=O)sc2-c2ccnc(NCCNS(=O)(=O)c3ccccc3)n2)ccc1Cl`, the growth was 63.4% in the experiment on NCI-H23 lung; 57.1% with NCI-H226 lung; 79.1% in the experiment with NCI-H322M lung; 34.2% in the experiment with HOP-62 NSCLC; 11.8% in the experiment on NCI-H460 lung; 25.3% in the experiment with HOP-92 NSCLC. In addition, the growth was 9.14% (active) with NCI-H522 lung; 25.6% in the experiment on A549/ATCC NSCLC; 34.7% in the experiment on 786-0 renal; 2.47% (active) in the experiment on COLO 205 colon; 53.4% in the experiment with DU-145 prostate; 13.8% in the experiment on K-562 leukemia. Also, the growth was 27.9% in the experiment with MALME-3M melanoma; 35.1% with MDA-MB-231 breast; 36.7% in the experiment with RXF 393 renal; 38.4% with SF-268 CNS; 10.9% in the experiment on SF-295 CNS; 8.69% (active) in the experiment on SF-539 CNS. The growth was 47.1% in the experiment with UACC-257 melanoma and -20.4% (active) in the experiment with M14 melanoma.
As to `COc1cccc(C(=O)OCC(O)C(=O)NC23CC4CC(CC(C4)C2)C3)c1` (stereo not given), the growth was 102% in the experiment on NCI-H23 lung; 93.5% in the experiment with NCI-H226 lung; 96.4% with NCI-H322M lung; 104% with HOP-62 NSCLC; 101% in the experiment on NCI-H460 lung; 91.7% in the experiment with HOP-92 NSCLC. Also, the growth with NCI-H522 lung is 86.1%; in the experiment with A549/ATCC NSCLC, 90.1%; in the experiment with 786-0 renal, 101%; in the experiment with COLO 205 colon, 111%; in the experiment with DU-145 prostate, 106%; with K-562 leukemia, 99.1%. The growth in the experiment on MALME-3M melanoma was 99.1%; with MDA-MB-231 breast, 93%; with RXF 393 renal it was 109%; in the experiment on SF-268 CNS, 102%; in the experiment on SF-295 CNS it was 95.9%; with SF-539 CNS, 103%. Further, the results for the growth with UACC-257 melanoma and with M14 melanoma were 89% and 99.1%, respectively.
